# Screening results as filed in PubChem BioAssay.
# NPSR antag – qHTS Assay for Antagonists of the Neuropeptide S Receptor: cAMP Signal Transduction; Q6W5P4; CHO-NPSR cells, cAMP TR-FRET, antagonist mode; Potency, µM (doses to about 38.3 µM), without a hit: top-dose activity change, negative = inhibition, hits mostly inhibitors; 220,000 tested, 1% active; AID 1461, 2008; further: potency means the concentration at half of the fitted maximal effect; nearly all actives have a fitted effect of over 50% in size
# JMJD2E inh – qHTS Assay for Inhibitors of Human Jumonji Domain Containing 2E (JMJD2E) | Potency, µM (top dose mostly 57.1 µM), for inactives: at the top dose activity change, negative = inhibition, actives largely listed as inhibitors | Lysine-specific demethylase 4E (Homo sapiens), B2RXH2 | 230,000 tested, 1.6% active | JMJD2E catalytic domain, FDH-coupled NADH fluorescence (FDH is formaldehyde dehydrogenase);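 further: potency means the concentration at half of the fitted maximal effect; 0% = wells with enzyme and -100% = buffer wells without enzyme; nearly all actives have a fitted effect of over 50% in size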
# Target sequence (B2RXH2 1-337 limits assumed): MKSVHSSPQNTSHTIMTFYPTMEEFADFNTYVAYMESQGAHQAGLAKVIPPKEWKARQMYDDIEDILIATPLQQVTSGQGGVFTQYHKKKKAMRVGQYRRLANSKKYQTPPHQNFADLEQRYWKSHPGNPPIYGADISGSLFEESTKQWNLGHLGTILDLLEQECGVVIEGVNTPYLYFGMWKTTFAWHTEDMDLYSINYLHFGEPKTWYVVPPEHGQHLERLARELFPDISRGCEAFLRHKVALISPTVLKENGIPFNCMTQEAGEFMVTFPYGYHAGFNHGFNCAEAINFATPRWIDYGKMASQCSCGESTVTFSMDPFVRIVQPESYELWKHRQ
# GoLoco inh red – qHTS Assay for Inhibitors of RGS12 GoLoco Motif Activity (Red Fluorophore); Guanine nucleotide-binding protein G(i) subunit alpha-1 (Homo sapiens), P63096; Gai1:RGS12 GoLoco peptide FP, rhodamine, 10 min; Potency, µM (series often up to 61.6 µM), inactives show at the highest dose activity, negative = inhibition, hits mostly inhibitors; 230,000 tested, 0.44% active; AID 880, 2007; active means well fitted inhibition curve with a large enough effect, not every such curve was filed as active; inactive means no such curve, though single readings can be large or run the other way; further: potency means the concentration at half of the fitted maximal effect; nearly all actives have a fitted effect of over 30% in size
# Target sequence (P63096 whole entry, looked up): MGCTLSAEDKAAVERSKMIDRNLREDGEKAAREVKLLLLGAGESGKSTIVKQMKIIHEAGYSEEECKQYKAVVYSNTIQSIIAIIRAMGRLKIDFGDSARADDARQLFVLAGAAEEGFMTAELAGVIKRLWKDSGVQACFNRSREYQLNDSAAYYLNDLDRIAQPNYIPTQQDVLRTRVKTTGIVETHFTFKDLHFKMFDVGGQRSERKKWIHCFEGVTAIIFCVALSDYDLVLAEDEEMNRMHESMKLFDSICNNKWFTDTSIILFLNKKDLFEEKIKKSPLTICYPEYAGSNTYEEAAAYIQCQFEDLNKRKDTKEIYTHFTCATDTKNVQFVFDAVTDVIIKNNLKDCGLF
# FBPA coupling cs – qHTS Assay for Inhibitors of Fructose-1,6-bisphosphate Aldolase from Giardia Lamblia: Coupling assay counterscreen | activity change, negative = inhibition, % at 58.2 µM, hits read low | 290,000 tested, 0.67% active | coupling enzyme system counterscreen, AmpLite Red fluorescence; in the data active means activity change below about -30%
#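 First, compound is pin-transferred into glyceraldehyde-3-phosphate coupling-enzyme reagent at 57.5 uM final and held 10 min at RT. Next, substrate, coupling system and AmpLite Red are added. After 20 min RT, fluorescence (525/598 nm) is read.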
# ALDH1A1 inh – qHTS Assay for Inhibitors of Aldehyde Dehydrogenase 1 (ALDH1A1). Aldehyde dehydrogenase 1A1 (Homo sapiens), P00352. Purified ALDH1A1, NADH fluorescence, propionaldehyde substrate. Potency, µM (doses to about 75.3 µM), without a hit: at the highest dose activity, negative = inhibition, hits mostly inhibitors. 220,000 tested, 7.3% active. AID 1030, 2008; active means well fitted inhibition curve with a large enough effect, not every such curve was filed as active; inconclusive means small, poorly fitted or top-dose-only effect, or another doubt; inactive means no such curve, though single readings can be large or run the other way;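 further: potency means the concentration at half of the fitted maximal effect; plate controls were no enzyme wells and a reference inhibitor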
# Sfp inh – qHTS Assay for Inhibitors of Bacillus subtilis Sfp phosphopantetheinyl transferase (PPTase); Biochemical Sfp PPTase activity, qHTS; 4'-phosphopantetheinyl transferase ffp (Bacillus subtilis), Q9F4F7; 310,000 tested, 3.5% active; AID 1490, 2009; Potency, µM, for inactives: largest response in the series, negative = inhibition, hits mostly inhibitors;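 further: the enzyme is Sfp with the accession as filed and its product quenches rhodamine fluorescence; potency means the concentration at half of the fitted maximal effect; 0% = enzyme reaction without inhibitor and -100% = no enzyme wells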
#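 Fluorescence-quenching assay with 15 nM Sfp, 5 uM rhodamine-CoA and 12.5 uM BHQ-2-labelled ybbR peptide in pH 7.6 Hepes/MgCl2 buffer. Enzyme was pre-incubated with compound for 15 min at room temperature. Rate was taken from the 30-min fluorescence change (525/598 nm).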
# Sfp inh conf – Confirmation qHTS Assay for Inhibitors of Bacillus subtilis Sfp phosphopantetheinyl transferase (PPTase); shares compounds with Sfp inh; 380 tested, 79% active; Potency, µM (highest dose often 114 µM), without a hit: top-dose activity change, negative = inhibition, usual class: inhibitors; Sfp PPTase enzymatic assay, qHTS titration;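 further: potency means the concentration at half of the fitted maximal effect; plate controls were uninhibited Sfp reaction for no effect and no enzyme control for full effect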
# Sfp PPTase gel – Gel-Based Assay for Inhibitors of Bacillus subtilis Sfp phosphopantetheinyl transferase (PPTase); shares compounds with Sfp inh; purified Sfp, gel-based phosphopantetheinylation read-out; Potency, µM, hits mostly inhibitors; 210 tested, 20% active; AID 2707, 2010;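 active means potency below 100 µM; inconclusive means dose-dependent response but potency above 100 µM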;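 further: band intensities scaled against SCH202676 control wells before curve fitting; potency is an IC50 for inhibitors of Sfp transfer activity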
# Starred values were filed as active, the others as inactive; i = inactive; u = inconclusive; x = no result given; ! = a repeat was not active; [ ] = another dose, or the depositor's remark. Hits are enriched below; roughly 8.5% of the tested compounds scored in any of these assays. Unless noted, the call rests on the fitted dose curve; in most records, active means well fitted curve in the direction sought with a large enough effect; inconclusive means small, poorly fitted or top-dose-only effect, or another doubt; inactive means no such curve, though single readings can be large; an effect the other way counts as inactive or inconclusive. Unless noted, on the % scale 0 is the no-effect control and ±100 the full control effect.
SMILES,NPSR antag,JMJD2E inh,GoLoco inh red,FBPA coupling cs,ALDH1A1 inh,Sfp inh,Sfp inh conf,Sfp PPTase gel
CC(C)(C)c1ccc(OCCC(=O)NCCc2ccc(S(N)(=O)=O)cc2)cc1,x,x,x,x,x,20µM*,12%,x
COc1ccc2[nH]c(=O)c(CN(C(=O)c3ccco3)C3CCCCC3)cc2c1,u,u,-6%,11,u,7.9µM*,37µM*,i
Cc1cc([N+](=O)[O-])ccc1NC(=O)CCC(=O)N1CCCC1,x,x,x,-1,x,10%,x,x
COc1ccc(Nc2cc(C)nc3ccc(OC)cc23)cc1,x,x,x,-2,x,-14%,x,x
CCN(CC)CCn1c(-c2ccccc2)nc2c(NC3CCCCC3)nc(C)nc21,x,u,-7%,4,u,16%,x,x
CN1CCN2c3ccccc3Cc3ccccc3C2C1 (configuration not stated),1%,5%,-14%,-3,u,45µM*!,u,u
CC(=O)c1c(C)[nH]c(C(=O)Nc2cccc(C(F)(F)F)c2)c1C,x,x,x,-3,x,-2%,x,x
Cc1cc(C)n(CCC(=O)N/N=C/c2ccc(O)cc2)n1,-15%[46.1 µM],-2%,-7%,-1,-6%,-9%,x,x
O=C(O)c1ccnc(SCC(=O)c2ccccc2)c1,-1%,-2%,11%,14,-6%,3.5µM*,53µM*,x
N#C/C(=N/Nc1ccc(S(=O)(=O)N2CCOCC2)cc1)C(N)=O,24%,2%,-1%,4,-5%,4%,x,x
O=C(COC(=O)c1cncc(Br)c1)NCc1ccco1,-2%[46.1 µM],-25%,16%,-10,-32%,13µM*,47µM*,i
O=c1[nH]c(=O)n([C@@H]2O[C@H](CO)[C@@H](O)[C@H]2O)cc1F,x,-2%,7%,1,-2%,16%,x,x
Cc1cc(N=Cc2c(O)n(-c3ccc4c(c3)OCO4)c(=O)c3ccccc23)ccn1,u,u,28%,-2,u,u,x,x
COC(=O)c1cc(C)nc(Sc2ccccc2N)n1,-23%,u,-18%,1,3.5µM*,2µM*,4.2µM*,x
Nc1ccc(C(=O)n2c3ccccc3c3ccccc32)cc1,u,1%,-2%,-5,11µM*,45µM*,u,x
CNc1c(NC(=O)C2CCC(C)CC2)c(=O)oc2ccccc12 (configuration not stated),x,x,x,1,x,u,x,x
COC(=O)c1ccccc1S(=O)(=O)Nc1ccc2cn[nH]c2c1,4%[46.1 µM],1%,-3%,-12,-5%,-2%,x,x
CC1CCCN(CCCNC(=O)c2ccc(N3CCCC3=O)cc2)C1 (configuration not stated),x,x,x,x,x,8%,x,x
CSc1nc(O)c(/C=C2\C=Nc3ccccc32)[nH]1,-12%,-4%,27%,-1,u,-4%,x,x
Clc1ccc(C[n+]2csc3ccccc32)cc1,-20%,u,-2%,-1,2.8µM*,4µM*,8.3µM*,2.1µM*
COC(=O)CC1C(C)(C)C(OC(C)=O)C2[C@H](OC(C)=O)[C@]34O[C@]2(O)[C@]1(C)C3CC[C@]1(C)C4=CC(=O)OC1c1ccoc1 (some centres not stated),x,-7%,0%,-10,10%,8%,x,x
Cc1ccc(-c2nc3cnccn3c2Nc2ccccc2)o1,-3%[46.1 µM],u,-12%,0,u,4.5µM*,3.3µM*,x
CCOC(=O)c1cc(-c2ccco2)nc2c1c(C)nn2CCC#N,-15%[46.1 µM],u,1%,-1,u,28µM*,47µM*,i
O=C(/C=C/c1ccccc1)Nc1cccc(S(=O)(=O)Nc2ccccc2F)c1,-24%,-16%,-30%,1,0.79µM*,4µM*,3.7µM*,x
CC1=C(C(=O)O)N2C(=O)[C@@H](NC(=O)[C@@H](N)c3ccc(O)cc3)[C@@H]2SC1,x,-2%[25.5 µM],5%[21.6 µM],0,-11%[20.9 µM],32µM*,-2%[53.7 µM],u
SMILES,NPSR antag,JMJD2E inh,GoLoco inh red,FBPA coupling cs,ALDH1A1 inh,Sfp inh,Sfp inh conf,Sfp PPTase gel
COc1ccc(Cn2c(-c3ccc(Br)cc3)c[n+]3ccccc23)cc1,2%,-1%,5%,0,2%,7%,x,x
O=C(O)c1ccc(-c2ccc(/C=N/Nc3ccc([N+](=O)[O-])cc3)o2)cc1,-34%,u,89%,-7,x,u,x,x
O=C(CSc1ccccc1)Nc1nnc(COc2ccc(Cl)cc2)s1,30%,0%,7%,2,3.2µM*,14µM*,5.9µM*,x
COc1ccc(NC(=O)c2cc(Cl)ccc2NC(=O)c2ccco2)c(OC)c1,-23%[46.1 µM],u,0%,-2,-4%,16µM*,47µM*,i
COc1ccc(NC(=O)c2ccc(COc3ccccc3)o2)cc1,-20%[46.1 µM],5%,96%,0,u,-1%,x,x
CC(=O)O[C@H]1C(=O)[C@@]2(C)[C@H]([C@H](OC(=O)c3ccccc3)[C@]3(O)C[C@H](OC(=O)[C@H](O)C(NC(=O)c4ccccc4)c4ccccc4)C(C)=C1C3(C)C)[C@]1(OC(C)=O)CO[C@@H]1C[C@@H]2O (some centres not stated),-36%,-22%,2%,0,x,10µM*,30µM*,i
CCCC(=O)Nc1ccc(-c2csc(NNC(C)=O)n2)cc1,7%,-16%,-4%,2,x,5µM*,u,u
